# Compound activity: PubChem BioAssay, Paczesny and Yang Labs, IUPUI and University of Michigan
# ST2 inh – IL1RL1 inhibition; Q01638; AlphaLISA ST2-Fc/biotin-IL-33 interaction, 1 h; inhibition, % for hits at 17 µM; 2.3% of 78,000 active; in the data active = inhibition above about 30%
# Target sequence (Q01638 whole entry, looked up): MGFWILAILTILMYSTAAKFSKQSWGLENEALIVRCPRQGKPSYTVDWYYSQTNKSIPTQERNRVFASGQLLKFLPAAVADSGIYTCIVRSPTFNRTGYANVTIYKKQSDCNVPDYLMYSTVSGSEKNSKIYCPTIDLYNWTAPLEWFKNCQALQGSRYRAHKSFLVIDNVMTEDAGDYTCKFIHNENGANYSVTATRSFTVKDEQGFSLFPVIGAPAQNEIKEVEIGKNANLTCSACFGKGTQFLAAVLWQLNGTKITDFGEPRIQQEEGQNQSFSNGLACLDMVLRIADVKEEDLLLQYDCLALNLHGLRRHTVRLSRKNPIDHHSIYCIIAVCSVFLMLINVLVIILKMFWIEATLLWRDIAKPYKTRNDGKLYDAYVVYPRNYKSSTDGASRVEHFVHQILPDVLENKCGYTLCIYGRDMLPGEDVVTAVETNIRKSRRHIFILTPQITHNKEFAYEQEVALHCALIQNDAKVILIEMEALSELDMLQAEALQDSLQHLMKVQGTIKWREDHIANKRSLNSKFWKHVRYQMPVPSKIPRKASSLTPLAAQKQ
# * hit, by the source's call; i = inactive; ! = repeats disagree. The sample as a whole holds a higher share of hits than the screen did.
SMILES,ST2 inh
CC[C@@]1(C(=O)O)C[C@H](C(=O)NCc2cccnc2)[C@H](c2ccc(OC)cc2)N1C,i
CN(C)c1ccc(NC(=O)Nc2ccc3nc(-c4ccccn4)c(-c4ccccn4)nc3c2)cc1,i
O=C(CN1C(=O)S/C(=C\c2ccccc2OCc2cccc(F)c2)C1=O)N1CCOCC1,30.0%*
Cc1ccc(OCC(=O)Nc2cc(-c3nc4ncccc4o3)ccc2Cl)cc1C,30.0%*
C(=C\c1cc(/C=C/c2ccccc2)ncn1)/c1ccccc1,i
CC1CC(=O)C2=C(C1)OC(N)=C(C#N)C2c1ccco1 (configuration not stated),i
O=C(c1ccccc1)c1ccc2c3c(cccc13)C(=O)N(CCO)C2=O,i
c1ccc(OCCCN2CCOCC2)cc1,i
O=C(NC(Nc1ccc([N+](=O)[O-])cc1)C(=O)c1ccccc1)c1ccccc1 (configuration not stated),i
COc1ccccc1C1CC(c2ccc(Br)cc2)=NN1S(=O)(=O)c1ccccc1 (configuration not stated),i
COc1cc(C(=O)O/N=C2/C=CC(=O)C=C2C)cc(OC)c1OC,i
Cc1ccc(C2C3=C(Nc4c2c(=O)[nH]c(=O)n4C)c2ccccc2C3=O)cc1Cl (configuration not stated),32.0%*
O=C(CCC1CCCN(Cc2ccc3nonc3c2)C1)Nc1ccccc1F (configuration not stated),i
CCOc1ccc(Br)cc1C1C2=C(CCCC2=O)N(CC(=O)O)C2=C1C(=O)CCC2,i
Cc1cc(N2C(=O)C3C4CCC(C4)C3C2=O)ccc1Br (configuration not stated),i
CC(=O)Nc1ccc(OCC(=O)Nc2c(C)cccc2C)cc1,i
O=C(Nc1ccc(Br)cc1)c1ccc(F)cc1,i
O=C(Nc1ccc(F)c(F)c1)c1cnccn1,i
O=C(c1ccc2c(c1)C1C=CCC1C(c1ccc([N+](=O)[O-])cc1)N2)N1CCCC1 (configuration not stated),40.0%*
CCOc1ccc(S(=O)(=O)NCCCOC)c2cccnc12,i
Cc1ccc(C)n1-c1cccc(C(=O)O)c1,96.0%*
Cc1ccsc1-c1nccn1CCCn1ccnc1,i
CC(C)(C)c1ccc(C(=O)Nc2ccc(S(=O)(=O)N3CCCC3)cc2)cc1,i
O=C(O)c1cccc(NC2=CC(=NS(=O)(=O)c3ccc(F)cc3)c3ccccc3C2=O)c1,45.0%*
CCc1ccc(S(=O)(=O)N=C2C=C(Nc3cccc(C(=O)O)c3)C(=O)c3ccccc32)cc1,52.0%*
SMILES,ST2 inh
CCc1ccc(N2C(=O)Nc3ccc(Br)cc3C2(O)C(=O)NC(C)C)cc1 (configuration not stated),i
Cc1[nH]c2cc([N+](=O)[O-])ccc2c1C=O,i
CC(=O)n1cc(/C=C2/N=C(c3ccccc3)OC2=O)c2ccccc21,61.0%*
Cc1cc(Nc2ccc(O)cc2)c2cc(Cl)ccc2n1,i
Cc1cc(NC(=O)CN2C(=O)S/C(=C\c3ccccc3)C2=O)no1,i
COc1cccc(C(=O)Nc2cc(C)ccc2NC(=O)c2ccccc2C)c1OC,i
CCC(C)OC(=O)C1=C(C)NC2=C(C(=O)C(C(=O)OC)C(C)C2)C1c1cccc(OC)c1OC (configuration not stated),i
O=C(Cc1c(C(=O)O)[nH]c2ccc(Cl)cc12)Nc1ccc(F)c(Cl)c1,i
C=CCO[C@@H]1CCN2C(=O)[C@@H]3C[C@@H](O)CN3C(=O)[C@@H]2C1,i
Cc1ccc(-c2nccn2CCC2CCCN2C)o1 (configuration not stated),i
CCN(CC)c1ccc(NS(=O)(=O)c2ccc(OC)cc2)cc1,35.0%*
COc1ccc2nc(C)cc(Nc3ccc(N(C)C)cc3)c2c1,52.0%*
C(=C\c1ccccn1)/c1cccc(-n2cnnc2)c1,i
O=C(CN1C(=O)C(=O)c2ccccc21)Nc1ccc(Br)cc1,i
COc1ccc(Nc2nc3c(F)cccc3s2)cc1,i
COc1ccccc1NS(=O)(=O)c1cc([N+](=O)[O-])ccc1C,i
Cc1cccc(OCC(=O)Nc2sc3c(c2C#N)CCC3)c1C,i
CC(=O)c1ccc(OC(NC(=O)c2ccccc2[N+](=O)[O-])C(Cl)(Cl)Cl)cc1 (configuration not stated),i
CCOc1ccccc1C(=O)Nc1ccc2nc(N3CCN(C)CC3)cc(C)c2c1,i
CC(=O)N1N=C(c2ccc(C)cc2)CC1c1ccccc1F (configuration not stated),i
O=C(NC1(C(F)(F)F)Oc2ccc(Cl)cc2O1)N1CCCCCC1 (configuration not stated),i
OCCCn1c(-c2ccccc2)csc1=Nc1ccccc1,61.0%*
CNC(=O)c1cccc(-c2cc(NCc3cccnc3)nc3[nH]ccc23)c1,i
COc1ccccc1/C=C1\C(=O)N(c2ccc(Cl)c(Cl)c2)N=C1C,i
COc1cc(CN2CCCC(C(=O)N3CCCCC3)C2)cc(OC)c1OC (configuration not stated),i
SMILES,ST2 inh
Cc1cc(N2CCOCC2)nc2ccc(NC(=O)CCC(=O)N3CCN(C)CC3)cc12,i
COC(=O)[C@@H]1CCCN1Cc1ccc2c(c1)CN(Cc1cc(OC)cc(OC)c1)CCO2,i
CCc1nc(C)c(C(=O)NCc2cc3cc(OC)ccc3[nH]2)o1,i
CC1CCN(c2nc3c(c(=O)n(C)c(=O)n3C)n2Cc2ccccc2Cl)CC1,i
CC(C)(C)Sc1ccc(SC#N)s1,i
CCOc1cc(-c2ccc(O)cc2)cc(=O)c2c(C)oc(C)c12,i
CC(=O)c1cccc(NC(=O)C(Cc2ccccc2)N2C(=O)c3ccccc3C2=O)c1 (configuration not stated),i
O=[N+]([O-])c1cc(C=Nc2ccc(-c3nc4ncccc4o3)cc2)ccc1Cl,i
COc1cc(C(=O)Nc2ccc(Nc3nc(C)cc(Nc4ccccc4)n3)cc2)cc(OC)c1OC,i
CN1CC2(CCN(C(=O)c3ccc(Cn4ccnc4)o3)C2)OC1=O (configuration not stated),i
C[C@@H]1O[C@@H](O[C@H]2[C@H](Oc3c(-c4ccc(O)cc4)oc4cc(O[C@@H]5O[C@H](CO)[C@@H](O)[C@H](O[C@@H]6O[C@H](CO)[C@@H](O)[C@H](O)[C@H]6O)[C@H]5OC(=O)/C=C/c5ccc(O)cc5)cc(O)c4c3=O)O[C@H](CO)[C@@H](O)[C@@H]2O)[C@H](O)[C@H](O)[C@H]1O,i
Cc1cc(Nc2ccc(N(C)C)cc2)c2cc(Cl)ccc2n1,39.0%*
O=C(O)c1ccc(S(=O)(=O)N2CCCC2)cc1,35.0%*
COc1ccc(C(=O)Nc2cccc(Cl)c2)cc1OC,i
CN(Cc1ccccc1)c1ncccc1CNC(=O)C1CCCCN1C (configuration not stated),i
NS(=O)(=O)c1ccc(NC(=O)c2ccc(-c3ccccc3)cc2)cc1,30.0%*
COc1cc(C=C2C(=O)OC(C)(c3ccccc3)OC2=O)ccc1OCc1cccc(C(=O)O)c1 (configuration not stated),i
Cc1cc(C)nc(NS(=O)(=O)c2ccc(NC(=O)c3ccc(-c4ccccc4)cc3)cc2)n1,i
CN1C[C@@H](NC(=O)c2ccc(C(C)(C)C)cc2)C[C@H]1c1nc(-c2ccc3c(c2)OCO3)no1,64.0%*
Cc1ccc(C2C(C#N)=C(N)SC(N)=C2C#N)o1,32.0%*
COc1cc2c(cc1OC)C(C(=O)N1CCCCCC1)C(c1cccs1)N(C)C2=O (configuration not stated),i
CC(C)Cc1n[nH]c(Cn2[nH]c(=O)ccc2=O)n1,i
C=CCN(Cc1ccccc1OC)C(=O)c1c(C)nn(C)c1C,i
COCCNC(=O)c1ccc2c(c1)N(C)C(CC(=O)Nc1cnccc1C)CO2 (configuration not stated),i
